An excerpt weighted towards active compounds, which were near 27% of everything screened.
CYP2C9 inhib – human CYP2C9 inhibition. CYP2C9 Supersomes, luciferin-H conversion, luminescence. inhibition, % at 5 µM. hit rate 20% among 96,000. AID 777;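 active = blocking of liver enzyme CYP2C9 beyond about 50% at 5 µM, limit read from the data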
Target sequence (P11712 whole entry, looked up): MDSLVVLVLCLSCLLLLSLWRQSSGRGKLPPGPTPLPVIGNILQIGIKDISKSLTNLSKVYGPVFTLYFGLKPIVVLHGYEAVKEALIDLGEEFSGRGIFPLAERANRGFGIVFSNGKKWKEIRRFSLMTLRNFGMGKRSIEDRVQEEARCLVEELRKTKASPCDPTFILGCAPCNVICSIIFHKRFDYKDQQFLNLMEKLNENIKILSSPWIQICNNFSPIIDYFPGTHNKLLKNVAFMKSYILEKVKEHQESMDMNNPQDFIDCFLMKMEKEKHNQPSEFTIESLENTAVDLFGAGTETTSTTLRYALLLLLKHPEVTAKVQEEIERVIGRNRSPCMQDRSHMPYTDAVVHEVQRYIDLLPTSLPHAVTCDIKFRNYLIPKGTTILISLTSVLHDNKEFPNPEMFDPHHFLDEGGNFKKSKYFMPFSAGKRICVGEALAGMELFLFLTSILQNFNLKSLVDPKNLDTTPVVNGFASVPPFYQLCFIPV
EphB4 ephrin blk – blocks human EphB4 binding to ephrin-B2; P54760; EphB4 LBD / TNYL-RAW-Alexa532 peptide, fluorescence polarization; inhibition, % at 7 µM; hit rate 0.15% among 97,000;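 active = inhibition above the screen-wide mean inhibition plus 3 SD, cut at about 15% in these data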
CYP2C9 act – increases human cytochrome P450 2C9 activity. P11712. recombinant CYP2C9, luciferin-H conversion, luminescence; hits give high values; factor 1 = untreated enzyme, 0 = blocked. activation factor at 5 µM. hit rate 1.4% among 96,000. AID 1024;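 active = activation factor of 2 or more for CYP2C9 at a 5 µM dose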
CYP2C19 act – increases human CYP2C19 enzyme activity; P33261; recombinant CYP2C19, luciferin-H EGE luminescence; hits give high values; 0 = fully inhibited enzyme, 1 = untreated enzyme; activation factor at 5 µM; 96,000 tested, under 10 active; AID 1025;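 active = activation factor of at least 2 at 5 µM in the primary screen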
CYP2C19 inhib – blocks human cytochrome P450 2C19 | CYP2C19 Supersomes, luciferin-H EGE luminescence, 30 min | inhibition, % at 5 µM | hit rate 21% among 96,000 | P33261;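 active = CYP2C19 inhibition above a set limit at 5 µM in the primary screen, cut at about 50% in these data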
Each line names hits and unclear results; the compound was inactive in the other large screens.

COC(=O)c1ccccc1NC(=O)CSc1nnc(-c2ccoc2C)n1C	CYP2C19 inhib 74
O=C(NCC(=O)N(c1ccccc1)C(C(=O)NC1CCCCC1)c1ccncc1)c1ccco1 (stereo not drawn)	none
O=C1N=C(c2ccccc2)C(c2ccccc2)N1 (stereo not drawn)	none
CC1Cc2ccccc2N1C(=O)C1CCCN(S(=O)(=O)c2cccc3cccnc23)C1 (stereo not drawn)	CYP2C19 inhib 78.3
COc1ccccc1NS(=O)(=O)c1ccccc1C#N	CYP2C9 act 2.7, CYP2C19 inhib 57.8
C=CCn1c(SCCC(=O)O)nnc1-c1cccs1	none (no result: CYP2C9 inhib, CYP2C9 act, CYP2C19 act, CYP2C19 inhib)
CCOCCCNC(=O)C(c1ccc(Cl)cc1)N1CCC2(CC1)OCCO2 (stereo not drawn)	CYP2C19 inhib 59
COc1ccc(/C(O)=C2/C(=O)C(=O)N(Cc3ccco3)C2c2cccs2)cc1 (stereo not drawn)	none (no result: CYP2C9 inhib, CYP2C9 act, CYP2C19 act, CYP2C19 inhib)
N#CC1=C(N)C(C#N)(C#N)C(c2ccncc2)C2CN(C(=O)OCc3ccccc3)CC=C12 (stereo not drawn)	none (no result: CYP2C9 inhib, CYP2C9 act, CYP2C19 act, CYP2C19 inhib)
COc1ccc(C(c2nnnn2CCc2ccccc2)N2CCN(C3CCCC3)CC2)cc1OC (stereo not drawn)	none
CCC(C)[C@H](NC(=O)OC(C)(C)C)C(=O)N/N=C/c1ccc2nccnc2c1 (stereo partly drawn)	CYP2C9 inhib 54.8
CC1(C)SCC(C(=O)O)N1C=O (stereo not drawn)	none
Cc1nc(SCC(=O)NC2CCCC2)[nH]c(=O)c1Cc1ccccc1	none
Cc1noc(C)c1C(=O)OCC(=O)NC(=O)NC12CC3CC(CC(C3)C1)C2	none
OCc1nc2ccccc2n1C/C=C/c1ccccc1	CYP2C9 inhib 60, CYP2C19 inhib 92
C=CCn1c(CSc2nc3ccccc3s2)nnc1SCC(=O)NCc1ccccc1	CYP2C9 inhib 50
c1ccc(Cc2nnc3sc(-c4cccnc4)nn23)cc1	CYP2C9 inhib 64, CYP2C19 inhib 98
CCN(Cc1ccccc1)C(c1ccccn1)c1nnnn1C(C)(C)CC (stereo not drawn)	CYP2C9 inhib 70.9, CYP2C19 inhib 86.0
O=C(CCSc1ccc(Cl)cc1)N1CCN(c2ncccn2)CC1	CYP2C9 inhib 65
Cc1ccc2[nH]c3c(=O)n(CCN4CCNCC4)cnc3c2c1	none
Cc1ccc(C(=O)Nc2ccc(OCc3ccccc3)cc2)cc1[N+](=O)[O-]	none
CC1CCN(C(=O)CSc2nnc(CNc3ccc(F)cc3)n2Cc2ccco2)CC1	none
Cc1cc(C(=O)CSc2nnc(-c3ccc(F)cc3)o2)c(C)n1CC1COc2ccccc2O1 (stereo not drawn)	CYP2C9 inhib 54
COc1ccc(-c2cn3c(C)c(C(=O)Nc4cccc(NC(C)=O)c4)sc3n2)cc1	CYP2C19 inhib 59.1
OC(c1ccccc1)c1nc2ccccc2s1 (stereo not drawn)	CYP2C19 inhib 65
Cc1ccc(NC(=O)CSc2nnc(-c3ccccc3Br)o2)cc1C	CYP2C9 inhib 73.3, CYP2C19 inhib 50.6
O=C(Nc1ccc(F)cc1)N1CCN(c2nc3ccccc3s2)CC1	none
COc1ccc(CNc2nc(-c3ccccc3)nn2C(=O)c2cccs2)cc1	none
CCn1c(CCNC(=O)c2ccc(Cl)cc2)n[nH]c1=S	none
O=S(=O)(c1ccccc1)n1ccc(-c2cnc(-c3ccccc3)s2)n1	CYP2C9 inhib 78.5
OC(COCC1CC=CCC1)Cn1cnc2ccccc21 (stereo not drawn)	CYP2C19 inhib 72
CCOc1ccc2nc(SCC(=O)N3CCCCCC3)c(C#N)cc2c1	CYP2C9 inhib 69
Cn1c(=O)c2c(nc(CN3CCN(c4cccc(Cl)c4)CC3)n2CCc2ccccc2)n(C)c1=O	none (no result: CYP2C9 inhib, CYP2C9 act, CYP2C19 act, CYP2C19 inhib)
CCC(=O)OCCNc1cc(Sc2nc3ccccc3s2)c2nonc2c1[N+](=O)[O-]	CYP2C9 inhib 53.9
COc1ccccc1NCCC(=O)OCC(=O)Nc1ccc(Cl)cn1	CYP2C19 inhib 80 (no result: EphB4 ephrin blk)
N#CCO/N=C(\c1ccccc1)c1ccncc1	none (no result: CYP2C9 inhib, CYP2C9 act, CYP2C19 act, CYP2C19 inhib)
C=CCNC(=O)C1CCN(S(=O)(=O)CC)CC1	none
Cc1ccc(NC2c3ncccc3C(=O)N2c2ccccc2C)cc1C (stereo not drawn)	none
CC(=O)N1CCN(c2nc(CC(C)C)c3c(c2C#N)CCC3)CC1	CYP2C9 inhib 73.4, CYP2C19 inhib 73.1
O=C(CCn1c(=O)sc2ccccc21)NC1=NCCS1	none (no result: CYP2C9 inhib, CYP2C9 act, CYP2C19 act, CYP2C19 inhib)
CCOC(=O)C1CCN(S(=O)(=O)c2cc(Br)cc3c2N(C(C)=O)C(C)C3)CC1 (stereo not drawn)	CYP2C9 inhib 78.9, CYP2C19 inhib 93.3 (no result: EphB4 ephrin blk)
CC(C)Cc1n[nH]c(=O)[nH]1	none
Nn1c(Cc2ccccc2F)nnc1SCC(=O)N1CC(=O)Nc2ccccc21	none (no result: CYP2C9 inhib, CYP2C9 act, CYP2C19 act, CYP2C19 inhib)
COc1ccccc1NC(=O)CSc1nnc(CNC(=O)c2ccco2)o1	none

Screening data from PubChem BioAssay.
